Experimental data reported in PubChem BioAssay AID651692 (Broad Institute, 2012).
Entries with a potency or affinity are not part of this list. The source made the active and inactive calls.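 Rule for the calls: active = fitted half-maximal concentration for loss of cell signal no higher than twice the top valid tested concentration; inconclusive = flat curve at 30 to 70% inhibition, or poor fit; inactive = flat within 30%, signal rise, or potency above limit.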

Experiment: cytotoxicity toward MDA-MB-231 breast cancer cells – cell-based, CellTiter-Glo luminescence, cherry-pick, cytotoxicity control for RAD54 inhibitor project, dose response (AID 651692);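 note: 0% = median of sample compound wells and -100% = staurosporine control wells; more negative values mean stronger loss of viable cell signal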
Details: MDA-MB-231 viability, 24 h; series mostly up to 26 µM; activity change, negative = growth inhibition: at the top concentration

Row | Compound | activity change, negative = growth inhibition
1 | CCCN(CCC)CCCNC(=S)Nc1ccc2nc(N3CCCC3)cc(C)c2c1 | -3.41% (inactive)
2 | Cc1ccnc(Nc2nc(-c3sc(C)nc3C)cs2)c1 | 0.852% (inactive)
3 | CCOC(=O)c1cnc2c(C)c(Cl)ccc2c1NCCCN1CCOCC1 | 7.57% (inactive)
4 | CCCN1CCN(CCCNC(=S)Nc2ccc3nc(N4CCN(CC)CC4)cc(C)c3c2)CC1 | 3.59% (inactive)
5 | O=C(CS(=O)(=O)c1ccccc1)Nc1ccc(Br)cn1 | 8.12% (inactive)
6 | COc1ccc(C(=O)Nc2cc(C)c(NC(=O)c3ccccc3OC)cn2)cc1 | -4.12% (inactive)
7 | CC1CCCCC1NC(=O)C1Cc2ccccc2CN1S(C)(=O)=O (centres undefined) | 1.52% (inactive)
8 | CCN1CCN(c2cc(C)c3cc(NC(=S)N4CCCCC4)ccc3n2)CC1 | -12.2% (inactive)
9 | COc1ccc2nc(C)cc(Nc3ccc(C)cc3)c2c1 | 3.03% (inactive)
10 | COc1cccc2sc3cc(NCCCN4CCOCC4)ccc3c(=O)c12 | 6.52% (inactive)
11 | CCOC(=O)Nc1c2ccccc2nc2ccccc12 | 7.91% (inactive)
12 | CCOC(=O)c1cnc2c(C)cc(Cl)cc2c1NCCCN1CCOCC1 | 13% (inactive)
13 | O=C(Nc1nnc(COc2ccc(F)cc2)s1)c1ccco1 | 8.23% (inactive)
14 | O=c1c2ccccc2oc2cc(NCCCN3CCOCC3)ccc12 | 6.64% (inactive)
15 | COc1cc2nc(N(C)C)nc(N)c2cc1OC | 0.925% (inactive)
16 | NC(=O)C1CCN(c2nc(-c3cccnc3)cs2)CC1 | 5.88% (inactive)
17 | CCCCN(CC)CCCNC(=O)c1cc2c(=O)n(C)c3ccccc3c2n1C | -6.97% (inactive)
18 | Cc1nc2oc3c(=O)[nH]cnc3c2c2c1COC(C)(C)C2 | 10.6% (inactive)
19 | CN(C)CCN(C(=O)c1ccco1)c1nc2cc3c(cc2s1)OCCO3 | -3.18% (inactive)
20 | CCCCN(CC)CCCNC(=S)Nc1ccc2nc(N3CCN(C)CC3)cc(C)c2c1 | -1.01% (inactive)

Row | Compound | activity change, negative = growth inhibition
21 | CN1CCN(c2ccc(Nc3ccnc4cc(Cl)ccc34)cc2)CC1 | -10.8% (inactive)
22 | Cc1cccc2c1-c1sc(C(=O)NCCCN3CCCC(C)C3)cc1CO2 (centres undefined) | -13.9% (inactive)
23 | CCN(CC)S(=O)(=O)c1ccc(Cl)c(C(=O)Nc2nnc(C)s2)c1 | 3.35% (inactive)
24 | NC(=O)CN1CCN(CCN2C(=O)c3cccc4cccc(c34)C2=O)CC1 | 0.913% (inactive)
25 | CCOC(=O)c1cnc2c(ccc3ccccc32)c1NCCCN(C)C | 5.51% (inactive)
26 | Nc1c(C(=O)NCCN2CCOCC2)c2nc3ccccc3nc2n1-c1ccc2c(c1)OCO2 | -0.672% (inactive)
27 | c1cc2c3c(cccc3c1)C(N1CCCCC1)=N2 | 4.52% (inactive)
28 | OCCNc1nc(Nc2ccc(O)cc2)nc2ccccc12 | 13.3% (inactive)
29 | Cc1[nH]ccc2cc3nc4ccccc4c3cc12 | -23.1% (inactive)
30 | CCOC(=O)c1cnc2ccc(OC)cc2c1Nc1ccc(N2CCN(C)CC2)cc1 | -2.13% (inactive)
31 | c1ccc(-c2nnc(SCc3nc4ccccc4[nH]3)o2)cc1 | 13.1% (inactive)
32 | c1c[nH]c(CN2CCN(Cc3ncc[nH]3)CC2)n1 | 2.65% (inactive)
33 | Cc1ccc(S(=O)(=O)N2CCOCC2)c(C)c1NS(C)(=O)=O | 1.27% (inactive)
34 | CN(C)CCc1cc2c(c3c1ccc1ccccc13)OCO2 | -11% (inactive)
35 | CCOC(=O)c1c(NC(=O)c2ccc(S(=O)(=O)N3CCOCC3)cc2)sc2c1CCN(C)C2 | -4.66% (inactive)
36 | CC(C)N1CCc2c(sc(NC(=O)c3ccc(C(=O)c4ccccc4)cc3)c2C(N)=O)C1 | -13.8% (inactive)
37 | CCN(CC)CCCNc1nc2cc(OC)c(OC)cc2c2nc(-c3cccnc3)nn12 | 9.47% (inactive)
38 | CCOC(=O)C1C(=O)NC(N2CCN(c3ccccc3)CC2)=NC1c1ccco1 (centres undefined) | -0.077% (inactive)
39 | CCCN(CCC)CCCNC(=O)c1cc2c(=O)[nH]c3ccccc3c2s1 | 0.356% (inactive)
